The record followed here is publication PMC7862700, “An all-to-all approach to the identification of sequence-specific readers for epigenetic DNA modifications on cytosine”.

Holding throughout (test): DAPPL (digital affinity profiling via proximity ligation, sequencing); 10 mM Tris-HCl pH 7.5, 50 mM NaCl, 1 mM DTT, 4% glycerol, room temperature, 30 min; GST-TFs on glutathione beads, 16-mer random dsDNA library, 0.1% formaldehyde crosslink after washing; high values mean tight binding
For one test, the target named is T1, ELK3 (Homo sapiens, UniProt P41970 1-407).
T1 sequence: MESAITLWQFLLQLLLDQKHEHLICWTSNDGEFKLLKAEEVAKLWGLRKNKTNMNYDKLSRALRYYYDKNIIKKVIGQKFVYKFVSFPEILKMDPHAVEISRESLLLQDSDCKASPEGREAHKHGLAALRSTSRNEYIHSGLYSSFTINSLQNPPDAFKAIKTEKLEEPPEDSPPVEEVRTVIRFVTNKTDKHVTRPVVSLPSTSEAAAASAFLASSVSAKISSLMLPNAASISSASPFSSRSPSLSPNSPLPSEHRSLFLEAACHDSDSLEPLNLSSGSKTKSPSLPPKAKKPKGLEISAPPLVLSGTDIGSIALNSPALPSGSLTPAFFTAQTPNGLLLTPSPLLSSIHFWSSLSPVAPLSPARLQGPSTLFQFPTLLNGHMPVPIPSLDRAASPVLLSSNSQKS
The note with it: protein: recombinant; tags: N-terminal GST; dsDNA, one strand shown. A digest of the protocol:
(§1)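 Human transcription factors were made in yeast as GST fusions, captured on glutathione beads and barcoded with DNA. With a tag-only sample included, the pool was incubated with 200 nmole of a random double-stranded 16-mer DNA library in Tris/NaCl/DTT/glycerol buffer at room temperature for 30 min, then crosslinked with 0.1% formaldehyde after washing, ligated by proximity, amplified and sequenced. For binding signal, each hexamer's read frequency for a factor is divided by its frequency for the tag-only sample.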

A further test has as its target HSF1 (Homo sapiens, UniProt Q00613 1-529). The note with it: protein: recombinant; tags: N-terminal GST; chain copies: 3; dsDNA, one strand shown. A digest of the protocol:
as §1

In a further test the target is T2, ETV7 (Homo sapiens, UniProt Q9Y603 1-341).
T2 sequence: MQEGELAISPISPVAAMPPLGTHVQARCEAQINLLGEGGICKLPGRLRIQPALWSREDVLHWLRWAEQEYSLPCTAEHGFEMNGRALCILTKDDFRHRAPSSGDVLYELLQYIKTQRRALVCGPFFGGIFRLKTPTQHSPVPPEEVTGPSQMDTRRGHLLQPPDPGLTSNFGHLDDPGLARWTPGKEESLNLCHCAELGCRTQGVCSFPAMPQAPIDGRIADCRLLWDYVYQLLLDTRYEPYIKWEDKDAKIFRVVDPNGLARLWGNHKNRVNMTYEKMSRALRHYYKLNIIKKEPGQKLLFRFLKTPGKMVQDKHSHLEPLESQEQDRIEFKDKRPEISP
The note with it: protein: recombinant; tags: N-terminal GST; dsDNA, one strand shown. A digest of the protocol: as §1

The next test addresses T3, ELF5 (Homo sapiens, UniProt Q9UKW6-2 1-255).
T3 sequence: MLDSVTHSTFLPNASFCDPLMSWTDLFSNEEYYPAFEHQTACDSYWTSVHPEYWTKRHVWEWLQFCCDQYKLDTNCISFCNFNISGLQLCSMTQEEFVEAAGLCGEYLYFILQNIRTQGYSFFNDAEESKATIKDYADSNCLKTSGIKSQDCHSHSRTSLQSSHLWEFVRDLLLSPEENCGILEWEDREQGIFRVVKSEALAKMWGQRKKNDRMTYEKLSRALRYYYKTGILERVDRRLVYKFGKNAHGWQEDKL
The conditions noted are these: protein: recombinant; tags: N-terminal GST; dsDNA, one strand shown. A digest of the protocol:
as §1

The target in another test is T4, ETV3 (Homo sapiens, UniProt P41162-2 1-143).
T4 sequence: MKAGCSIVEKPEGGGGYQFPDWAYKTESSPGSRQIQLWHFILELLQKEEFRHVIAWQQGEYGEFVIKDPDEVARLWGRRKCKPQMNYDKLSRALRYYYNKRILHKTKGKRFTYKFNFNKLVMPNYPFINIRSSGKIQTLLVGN
The conditions noted are these: protein: recombinant; tags: N-terminal GST; dsDNA, one strand shown. A digest of the protocol: as §1

For the next test, the target named is ETV6 (Homo sapiens, UniProt P41212 1-452). The conditions noted are these: protein: recombinant; tags: N-terminal GST; dsDNA, one strand shown. A digest of the protocol:
as §1

The target of the next test is CRX (Homo sapiens, UniProt O43186 1-299). The note with it: protein: recombinant; tags: N-terminal GST; dsDNA, one strand shown. A digest of the protocol: as §1
Sequence of CRX (O43186 whole entry): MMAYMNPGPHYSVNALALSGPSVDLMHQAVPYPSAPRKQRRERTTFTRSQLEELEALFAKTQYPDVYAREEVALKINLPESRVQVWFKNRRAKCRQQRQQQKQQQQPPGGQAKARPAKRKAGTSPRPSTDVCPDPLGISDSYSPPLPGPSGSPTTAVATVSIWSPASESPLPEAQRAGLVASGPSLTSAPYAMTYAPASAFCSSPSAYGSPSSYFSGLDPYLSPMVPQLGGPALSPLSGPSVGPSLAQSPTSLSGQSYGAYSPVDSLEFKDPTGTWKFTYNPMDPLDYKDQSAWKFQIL
In another test the target is T5, ETV3L (Homo sapiens, UniProt Q6ZN32 1-361).
T5 sequence: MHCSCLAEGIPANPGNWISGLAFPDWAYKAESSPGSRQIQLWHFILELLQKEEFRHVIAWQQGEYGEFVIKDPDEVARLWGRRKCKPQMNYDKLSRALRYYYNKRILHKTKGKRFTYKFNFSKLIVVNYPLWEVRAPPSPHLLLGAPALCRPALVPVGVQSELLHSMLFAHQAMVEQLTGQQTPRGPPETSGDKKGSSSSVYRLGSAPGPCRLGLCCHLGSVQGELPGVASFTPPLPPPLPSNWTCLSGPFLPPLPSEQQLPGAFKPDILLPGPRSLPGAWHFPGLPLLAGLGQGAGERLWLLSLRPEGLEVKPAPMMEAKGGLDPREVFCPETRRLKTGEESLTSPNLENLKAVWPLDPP
The conditions noted are these: protein: recombinant; tags: N-terminal GST; dsDNA, one strand shown. A digest of the protocol: as §1

A further test concerns the target T6, SPDEF (Homo sapiens, UniProt O95238 1-335).
T6 sequence: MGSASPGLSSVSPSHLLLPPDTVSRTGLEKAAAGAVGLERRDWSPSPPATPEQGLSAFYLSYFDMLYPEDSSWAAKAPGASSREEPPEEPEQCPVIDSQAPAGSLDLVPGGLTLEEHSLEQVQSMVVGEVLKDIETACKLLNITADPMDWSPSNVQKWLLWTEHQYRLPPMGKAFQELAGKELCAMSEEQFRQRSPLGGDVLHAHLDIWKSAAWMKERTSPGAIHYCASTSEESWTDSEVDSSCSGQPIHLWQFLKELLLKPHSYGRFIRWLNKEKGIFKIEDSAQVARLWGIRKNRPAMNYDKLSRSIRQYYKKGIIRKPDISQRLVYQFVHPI
The note with it: protein: recombinant; tags: N-terminal GST; dsDNA, one strand shown. A digest of the protocol: as §1

Another test concerns the target T7, ERF (Homo sapiens, UniProt P50548 1-548).
T7 sequence: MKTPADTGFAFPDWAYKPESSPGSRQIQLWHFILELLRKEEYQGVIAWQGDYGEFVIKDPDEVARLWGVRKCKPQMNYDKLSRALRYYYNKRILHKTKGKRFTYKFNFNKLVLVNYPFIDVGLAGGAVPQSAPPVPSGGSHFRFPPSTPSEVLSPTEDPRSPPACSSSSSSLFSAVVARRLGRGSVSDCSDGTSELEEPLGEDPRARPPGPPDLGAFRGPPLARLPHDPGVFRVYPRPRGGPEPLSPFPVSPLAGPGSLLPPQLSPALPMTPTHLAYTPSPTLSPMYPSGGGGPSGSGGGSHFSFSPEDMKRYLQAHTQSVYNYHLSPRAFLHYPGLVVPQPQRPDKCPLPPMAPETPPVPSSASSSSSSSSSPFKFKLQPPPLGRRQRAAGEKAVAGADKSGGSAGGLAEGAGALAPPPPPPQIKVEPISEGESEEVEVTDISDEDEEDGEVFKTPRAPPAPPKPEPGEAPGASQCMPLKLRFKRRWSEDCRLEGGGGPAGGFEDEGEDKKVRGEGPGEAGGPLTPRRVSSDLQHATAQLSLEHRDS
The note with it: protein: recombinant; tags: N-terminal GST; dsDNA, one strand shown. A digest of the protocol:
as §1

Another test has as its target SPIB (Homo sapiens, UniProt Q01892 1-262). The note with it: protein: recombinant; tags: N-terminal GST; dsDNA, one strand shown. A digest of the protocol: as §1

Sequence of HSF1 (Q00613 whole entry): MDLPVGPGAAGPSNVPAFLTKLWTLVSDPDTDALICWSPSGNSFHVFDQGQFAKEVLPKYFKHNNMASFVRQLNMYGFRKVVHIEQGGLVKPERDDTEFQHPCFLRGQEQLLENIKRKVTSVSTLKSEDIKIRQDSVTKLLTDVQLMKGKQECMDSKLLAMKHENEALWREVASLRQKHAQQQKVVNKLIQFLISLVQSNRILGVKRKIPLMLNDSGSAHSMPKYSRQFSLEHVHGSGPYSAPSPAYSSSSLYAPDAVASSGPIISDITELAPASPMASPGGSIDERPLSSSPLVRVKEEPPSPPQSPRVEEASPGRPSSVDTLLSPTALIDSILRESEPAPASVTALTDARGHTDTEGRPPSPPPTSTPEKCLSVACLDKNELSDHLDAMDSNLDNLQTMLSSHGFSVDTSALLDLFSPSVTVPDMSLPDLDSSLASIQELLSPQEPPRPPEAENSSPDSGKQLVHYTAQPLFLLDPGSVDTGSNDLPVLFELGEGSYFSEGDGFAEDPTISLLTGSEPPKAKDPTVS
Sequence of ETV6 (P41212 whole entry): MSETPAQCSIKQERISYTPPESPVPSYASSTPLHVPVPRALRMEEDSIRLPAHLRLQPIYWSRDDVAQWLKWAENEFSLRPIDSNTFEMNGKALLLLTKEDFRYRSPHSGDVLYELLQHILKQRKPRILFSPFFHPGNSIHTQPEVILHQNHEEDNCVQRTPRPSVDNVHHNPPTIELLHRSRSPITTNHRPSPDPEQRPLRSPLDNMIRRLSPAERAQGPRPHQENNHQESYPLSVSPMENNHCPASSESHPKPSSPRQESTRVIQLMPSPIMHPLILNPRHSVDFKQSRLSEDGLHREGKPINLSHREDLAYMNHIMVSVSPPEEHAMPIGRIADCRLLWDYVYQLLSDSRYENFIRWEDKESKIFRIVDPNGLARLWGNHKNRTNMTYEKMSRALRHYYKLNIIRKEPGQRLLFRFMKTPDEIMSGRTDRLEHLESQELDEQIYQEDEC
Sequence of SPIB (Q01892 whole entry): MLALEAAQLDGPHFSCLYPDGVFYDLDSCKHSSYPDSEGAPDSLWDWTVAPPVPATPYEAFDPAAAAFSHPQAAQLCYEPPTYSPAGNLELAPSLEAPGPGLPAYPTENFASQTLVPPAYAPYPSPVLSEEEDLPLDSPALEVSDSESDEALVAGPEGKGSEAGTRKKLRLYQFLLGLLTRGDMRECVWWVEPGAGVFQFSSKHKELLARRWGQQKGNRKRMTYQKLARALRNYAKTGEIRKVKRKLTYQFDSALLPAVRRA

For GGAAAG, the binding signal with ELK3 is 1 fold enrichment (6-mer frequency, TF over GST control); with HSF1 it was 1.29 fold enrichment (6-mer frequency, TF over GST control); with ETV7 it was 1.06 fold enrichment (6-mer frequency, TF over GST control); with ELF5 it was 1.12 fold enrichment (6-mer frequency, TF over GST control); in the test with ETV3, 1 fold enrichment (6-mer frequency, TF over GST control); with ETV6, 1.06 fold enrichment (6-mer frequency, TF over GST control).
Turning to AGGATT, the binding signal is 1.78 fold enrichment (6-mer frequency, TF over GST control) with HSF1; 2.82 fold enrichment (6-mer frequency, TF over GST control) in the test with CRX; 1.03 fold enrichment (6-mer frequency, TF over GST control) with ETV3L; 1.04 fold enrichment (6-mer frequency, TF over GST control) with SPDEF.
As for CCAGAT, the binding signal with HSF1 was 1.61 fold enrichment (6-mer frequency, TF over GST control); with CRX, 1.34 fold enrichment (6-mer frequency, TF over GST control).
With CCAAGA, the binding signal in the test with HSF1 was 1.03 fold enrichment (6-mer frequency, TF over GST control); in the test with ERF, 1.01 fold enrichment (6-mer frequency, TF over GST control).
As for GAAGAT, the binding signal in the test with HSF1 was 1.24 fold enrichment (6-mer frequency, TF over GST control); with CRX, 1.12 fold enrichment (6-mer frequency, TF over GST control); in the test with ETV7 it was 1 fold enrichment (6-mer frequency, TF over GST control).
On to TGCGAG, for which the binding signal with SPIB was 1.03 fold enrichment (6-mer frequency, TF over GST control); in the test with HSF1, 1.15 fold enrichment (6-mer frequency, TF over GST control).
In the case of ATCCAG, the binding signal in the test with HSF1 was 1.53 fold enrichment (6-mer frequency, TF over GST control); with CRX it was 1.29 fold enrichment (6-mer frequency, TF over GST control).
